Pf Dd2 inh – Plasmodium falciparum Dd2 growth inhibition. P. falciparum Dd2 growth, SYBR Green, 72 h. Potency, µM (titrated, usually from 28.9 µM), without a hit: at the top dose activity, negative = inhibition, most hits filed as inhibitors. 120,000 compounds, 4.3% hits; active = well fitted inhibition curve with a large enough effect;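 also: plate controls were DMSO vehicle for no effect and reference drug for full effect; nearly all actives have a fitted effect of over 65% in size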
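Infected erythrocytes (Dd2, 0.3% parasitemia, 2.5% hematocrit final) are added to compound in RPMI-1640/Albumax II medium, grown 72 h at 37C in low oxygen, then lysed with saponin/Triton-X containing SYBR Green and read by fluorescence.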
An asterisk follows results filed as active; i = inactive; [ ] = another dose, or the depositor's remark. Many of the other results were omitted from the sample, so hits are more common in it than they were. Potency is read from the fitted curve at half-maximal effect.

SMILES | Pf Dd2 inh
COc1ccc(C2CC(=O)N(CC(=O)Nc3cc(C)ccc3C)c3ccccc3S2)cc1 (stereo not given) | -7%
OC[C@@H]1O[C@H](CNCc2cccc(Cl)c2)[C@H](N2CCCC2)[C@@H]1O | i
c1cncc(-c2ccnc(NCCc3csc(-c4ccncc4)n3)n2)c1 | -7%
COC[C@@]12CC[C@@H](N3CCOCC3)C[C@H]1CCN(c1nccc(NC(C)C)n1)C2 | i
COc1cc(CNCCCO)ccc1OCC(O)CN1CCSCC1 (stereo not given) | -13%
COc1cc2c(cc1OC)C(CNC(=O)Nc1ccc(C)cc1)N(C(=O)NC(C)C)CC2 (stereo not given) | -10%
CCOC(=O)c1c(NC(=O)c2ccc(C)cc2)sc2c1CCCCC2 | 27%
CCc1ccc(NC(=O)C2CCN(S(=O)(=O)c3c(C)noc3/C=C/c3cccs3)CC2)cc1 | 13µM*
O=[S+]([O-])(Nc1ccccc1)c1ccc2c(c1)OCCN(Cc1ccncc1F)C2 | 5µM*
COc1ccc(CCNC(=O)Cc2c(C)c3cc4c(C)coc4c(C)c3oc2=O)cc1 | -20%
O=C(c1ccnc(-c2cncnc2)c1)N1CCCC1 | -10%
O=C(c1ccncc1)N1CCCN(CCc2ccccc2)c2ccccc21 | i
COCCNC(=O)Cc1ccc(N(Cc2cccc(F)c2)C(=O)c2ccco2)cc1 | i
CC1=C(c2ccc(C)c(C)c2)S(=O)(=O)N=C1N1CCC(C(=O)NCc2ccccc2C)CC1 | i
CCOC(=O)c1c(NC(=O)c2ccccc2OCC)sc2c1CCC(CC)C2 (stereo not given) | 89%
COCCNC(=O)c1ccc2c(c1)N(C)C(CC(=O)NC1CCOCC1)CO2 (stereo not given) | 7%
COc1ccc(CC2CN(C(=O)c3cccnc3SC)CCO2)cc1 (stereo not given) | 3%
CC1(C)[C@H]2CC[C@@H](CNC(=O)c3ccc(F)cc3)[C@@H]1C2 | 11µM*
CCc1ccc(CNC(=O)c2ccc(CSc3nc4ccncc4n3Cc3ccc(OC)cc3)cc2)cc1 | 13µM*
O=C(C1CCCC1)N1CCc2nc(-c3ccc(Cl)cc3)nc(-c3ccccc3)c2C1 | i
O=C(Nc1cccc(-c2ccc(N3CCOCC3)nn2)c1)Nc1ccccc1C(F)(F)F | -22%
O=C(CCc1nnn2c1CN(S(=O)(=O)c1ccc(F)cc1)CC2)N1CCOCC1 | -12%
COc1cccc(CNC(=O)C2CCCCC(=O)N2)c1OC (stereo not given) | i
CN1c2cc(C(=O)N3CCN(c4ccccc4Cl)CC3)ccc2C(=O)N2CCCCC21 (stereo not given) | 6.3µM*
O=C(CCc1ccccc1)N1CC2CC(C1)[C@H]1CCCC(=O)N1C2 (stereo not given in full) | -1%
SMILES | Pf Dd2 inh
O=C(NCc1cccnc1)C1CCC(=O)N(CCCN2CCCC2=O)C1 (stereo not given) | -1%
CCc1ccc(CNC(=O)c2ccc(CSc3nc4ccncc4n3Cc3ccccc3)cc2)cc1 | 10µM*
C1=CC[C@H]2CN(c3nccc(-c4ccccn4)n3)C[C@H]2C1 | -9%
O=C(c1ccccn1)C1CCCN(c2ncncn2)C1 (stereo not given) | 4%
Cn1nc(C2CCCN(C(=O)CCc3ccccc3)C2)n(-c2ccccc2)c1=O (stereo not given) | -19%
CCN1C(=O)C2(CCN(S(=O)(=O)c3ccc(Cl)cc3C)CC2)c2ccccc21 | 1µM*
CCOc1ccc(C(=O)NCC(c2ccc3c(c2)OCO3)N2CCOCC2)cc1 (stereo not given) | 9%[0.594 µM]
Cc1cc(C(=O)Nc2ccc([C@H]3OCC(=O)N(Cc4cccnc4)[C@@H]3CO)cc2)c(C)o1 | 16%
Cc1cc(-c2ccc(C)c(S(=O)(=O)NCc3cccc(Br)c3)c2)on1 | 20%
Cn1cc(C2CCN(C(=O)c3c(Cl)cc(Cl)cc3Cl)CC2)c2ccccc21 | 8.9µM*
COc1ccc(NC(=O)c2c(NCc3ccc(C)o3)sc3c2CCC(C)C3)cc1 (stereo not given) | 8.9µM*
COc1ccc2c(c1)C1(CCN(C(=O)c3ccc(C)c(F)c3)C1)C(=O)N2C (stereo not given) | i
CC(=O)Nc1cccc(C(=O)N2CCC(n3cc(-c4nc(-c5ccccc5)no4)nn3)C2)c1 (stereo not given) | 4.5µM*
Clc1ccc(CNC2(Cc3cc(COc4ccccc4)on3)COC2)cc1 | -30%[44.1 µM]
CCn1c(COc2ccc(C)nc2)nnc1C1CC(N)C1 (stereo not given) | -26%
COCC1CCN(Cc2cc3cc4c(cc3nc2-c2ccc(Cl)cc2)OCO4)C1 (stereo not given) | i
CCc1ccccc1NC(=O)Cn1c(SCc2ccc(F)cc2)nc2ccncc21 | 11%
CNC(=O)N1C[C@@H](CN(C)C)[C@H](NC(=O)CC2CCCC2)C1 | 18%
Cc1cccc(C)c1-n1ncc(C(=O)NCc2ccc3c(c2)OCO3)c1C1CCN(C(=O)OC(C)(C)C)CC1 | -31%
COc1ccc(-c2nc(C(C)C)nc3c2CCN(C(=O)c2cccc(Cl)c2)CC3)cc1 | 5.6µM*
O=C(NCc1cccnc1)C1CCN(Cc2cc3ccccc3n2Cc2ccccc2)CC1 | 11µM*
